Pf growth 96h: P. falciparum growth inhibition at 96 hour, primary screen for plastid delayed-death inhibitors. Potency, µM (doses to about 28.7 µM), inactives show at the highest dose activity change, negative = inhibition, actives largely listed as inhibitors. hit rate 6.9% among 320,000. AID 504834. P. falciparum luciferase reporter growth, 96 h; also: potency is read from the fitted curve at half-maximal effect; % is scaled to controls: 0 for no effect and ±100 for the full control effect
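Two-generation exposure (96 h) targets delayed-death phenotype. Reporter parasites carrying integrated firefly luciferase, in red cells at 2% hematocrit and 0.05% parasitemia final, kept at 37 C, 5% CO2; luminescence loss indicates inhibition.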
Cycloheximide cs: counter-screen hit for Shiga toxin inhibitors, cycloheximide | cell reporter, cycloheximide protein synthesis inhibition counterscreen | max response, % | hit rate 12% among 300,000; in the data active = max response mostly above about 13%, no sharp cut-off; inactive = mostly below about 14%; also: read at 38.3 µM for the half of the compounds with a filed dose; 0% is about no effect
Shiga toxin inh: inhibitors of Shiga toxin in Vero cells | Vero cells, Shiga toxin protein synthesis inhibition reporter | inhibition, % at 38.7 µM | hit rate 9.2% among 290,000 | AID 2315; in the data active = inhibition mostly above about 28%, no sharp cut-off; inactive = mostly below about 43%; also: 0% is about no effect
NS1 inh: inhibitors of influenza NS1 protein function | Potency, µM (titrated, usually from 46.1 µM), without a hit: at the highest dose activity, positive = more growth | hit rate 0.4% among 270,000 | AID 2326; calls by dose curve; also: potency is read from the fitted curve at half-maximal effect; actives are rising curves; nearly all actives have a fitted effect of over 50% in size
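Growth recovery, yeast-based: influenza A NS1 expressed in S. cerevisiae causes slow growth, and suppressors are detected by OD600. The parent strain without NS1 is used as positive control.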
Pf growth 48h: inhibits P. falciparum growth in the first generation, 48 h. Potency, µM (titrated, usually from 28.7 µM), for the others: at the highest dose activity change, negative = inhibition, hits mostly inhibitors. hit rate 5.9% among 310,000. P. falciparum luciferase growth in erythrocytes, 48 h; also: potency is read from the fitted curve at half-maximal effect; % is scaled to controls: 0 for no effect and ±100 for the full control effect
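Cell-based growth assay: transgenic P. falciparum expressing firefly luciferase, cultured in red cells within RPMI 1640 containing 0.5% w/v Albumax, 24 mM bicarbonate and gentamycin. A drop in luciferase activity indicates inhibition.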
SARS PLpro yeast: SARS-CoV PLP inhibition in yeast; S. cerevisiae expressing SARS-CoV PLpro, growth rescue; Potency, µM (series often up to 32.9 µM), without a hit: top-dose activity, positive = growth rescue, actives largely listed as activators; hit rate 0.19% among 330,000; AID 485353; calls by dose curve; also: potency is read from the fitted curve at half-maximal effect; 0% is about no effect; nearly all actives have a fitted effect of over 55% in size
Active calls of the source: *; ? = inconclusive; . = no result shown; + = active, no number; [ ] = dose if it differs, or a comment. Hits are enriched below; roughly 21% of the tested compounds scored in any of these assays. Unless noted, calls follow the shape of the dose curve; as a rule, active = well fitted inhibition curve with a large enough effect; inconclusive = small, poorly fitted or top-dose-only effect, or another doubt; inactive = no such curve, though single readings can be large or run the other way.

SMILES	Pf growth 96h	Cycloheximide cs	Shiga toxin inh	NS1 inh	Pf growth 48h	SARS PLpro yeast
CC1(C)Cc2c(sc(NC(=O)COc3ccc(Cl)cc3Cl)c2C(N)=O)C(C)(C)N1	?	-1.5	-3.7	0.0%	10.4µM*	-0.4%
O=C(Nc1ccccc1OC(F)F)c1ccc(S(=O)(=O)N2CCCC2)cc1	?	.	.	.	?	-0.8%
c1ccc(CCNCC2COc3ccccc3O2)cc1 (configuration not stated)	5.4%	18.8*	27.9*	-3.6%	.	0.0%
COC(=O)NNC(=S)NCc1ccccc1	25.3%	-2.1	16.1	23.9%	16.0%	15.5%
CCN(c1ccc(OC)cc1)S(=O)(=O)c1ccc2c(c1)NC(=O)CS2	9.1%	34.4*	27.2	10.1%	18.7%	?
COc1ccc([C@]23Cc4ccccc4C(O2)c2c(c4ccc(OC)cc4oc2=O)O3)cc1	1.69µM*	37.8*	+	-5.2%	?	?
CCOc1ccc(N2C(=O)CC(NC3CCN(C(=O)c4ccc(F)cc4)CC3)C2=O)cc1 (configuration not stated)	30.9%	-0.8	-8.9	-47.7%	-3.8%	-19.6%
O=C(NNC(=S)Nc1ccccc1)c1cc(-c2cccnc2)nc2ccccc12	1.17µM*	1.9	4.8	-4.8%	?	2.1%
COc1ccc(Oc2nc(-c3ccccc3)ncc2S(=O)(=O)c2ccccc2)cc1	?	-1.6	-3.4	-3.5%	14.7µM*	-0.7%
O=C(OCc1ccc(COC(=O)c2ccccn2)cc1)c1ccccn1	.	29.7*	66.3*	-12.8%	18.8%	-6.4%
Cc1ccc2nc(N(CCCN(C)C)C(=O)c3ccc4c(c3)CCCC4)sc2c1	1.85µM*	-9.5	-15.4	5.1%	10.4µM*	9.1%
CCOC(=O)c1cnc(-n2nc(C)cc2C)nc1Nc1ccc2c(c1)OCO2	14.7µM*	1.5	-24.9	-45.3%	12.5%	5.5%
COc1ccc(C(=O)N2CCCC(c3nc(-c4ccc(C)o4)no3)C2)cc1OC (configuration not stated)	3.3%	7.1	25.6	14.2%	-5.2%	6.0%
CC(=O)N(C1=C(N)C(=O)c2ccccc2C1=O)c1ccccc1	9.28µM*	-1.3	1.7	4.5%	?	-0.2%
O=c1oc(C2(O)CCCCC2)cc2ccc(/C=C/c3ccc(F)cc3)cc12	?	.	.	.	?	1.4%
CCc1nnc(NC(=O)CSc2nnc(Cc3cc(=O)[nH]c(=O)[nH]3)n2-c2cccc(OC)c2)s1	61.2%	8.3	11.3	.	9.7%	2.6%
CN(c1cccc(NC(=O)Nc2cccc(Cl)c2)c1)S(C)(=O)=O	1.9%	36.6*	94.0*	-3.1%	56.7%	1.4%
O=C(NCc1ccccn1)Nc1ccc2c(c1)OCO2	9.0%	57.1*	101.2*	0.6%	74.3%	5.6%
O=C(N/N=C/C=C\c1cccc([N+](=O)[O-])c1)c1ccccn1	?	6.5	-7.5	0.5%	32.6%	7.5%
Cc1cc(C)cc(N(C(=O)CNC(=O)c2ccco2)C(C(=O)NC2CCCCC2)c2ccncc2)c1 (configuration not stated)	0.4%	-9.0	-4.1	-6.3%	?	1.6%
N#Cc1c(SCC(=O)Nc2ccccc2)nsc1SCC(=O)Nc1ccccc1	13.0%	-0.3	-8.0	23.8%	29.5%	29.7%
OCCCCNCc1ccc(OCc2ccccc2)cc1	100.6%	13.6*	34.1	-12.7%	16.7%	6.6%
CCC(C)Sc1ccc(-c2nc3ccccn3c2NCc2ccccc2)cc1OC (configuration not stated)	.	.	.	.	.	5.2%
Cc1ccc(Nc2nc(N/N=C\c3ccc4c(c3)OCO4)nc(N3CCOCC3)n2)cc1	?	3.9	-3.2	.	10.4µM*	-6.6%
CN(Cc1ccccc1)C(=O)c1ccc2c(c1)NC(=O)C(N1CCOCC1)S2 (configuration not stated)	22.6%	-4.3	-12.9	.	-22.0%	3.8%
SMILES	Pf growth 96h	Cycloheximide cs	Shiga toxin inh	NS1 inh	Pf growth 48h	SARS PLpro yeast
COc1ccc([C@H]2[C@H](C(=O)OC(C)(C)C)N3N=Cc4ccccc4C3C23C(=O)c2ccccc2C3=O)c(OC)c1 (some centres not stated)	1.04µM*	18.3*	45.5*	22.9%	2.94µM*	16.6%
O=C(Cn1ncn2c(cc3sccc32)c1=O)NC1CCCC1	8.28µM*	-8.0	-6.5	17.7%	17.4%	-0.4%
COc1ccc(N(CC(=O)Nc2ccccc2F)S(=O)(=O)c2ccc(C)c([N+](=O)[O-])c2)cc1	10.1%[5.75 µM]	8.8	-2.6	-6.6%	-17.5%	-2.6%
CCCC1CCC(c2nc(-c3cccnc3)no2)CC1 (configuration not stated)	-8.6%	61.8*	45.1	-7.1%	26.3%	5.0%
CCOCCCNc1nc(C)nc2c1nnn2Cc1c(F)cccc1Cl	1.0%	0.2	-8.9	.	?	1.4%
Cc1ccc(C)c(-n2cc(CN3CCCN(C=O)CC3)c(-c3ccccc3)n2)c1	?	0.5	6.8	-3.3%	-1.3%	0.1%
COc1ccc(C(O)Cn2cc([N+](=O)[O-])nc2C)cc1 (configuration not stated)	53.6%	-2.0	-5.0	-0.8%	31.6%	-0.1%
CCc1nnc(NC(=O)OCc2ccccc2)s1	-7.7%	19.8*	60.1*	5.8%	44.0%	-9.5%
Cc1ccc(-n2ncc(Cl)c2C(=O)NC2CC2)cc1	233.4%	49.4*	93.4*	-7.3%	296.0%	-0.6%
O=C(Cc1ccccc1)NNC(=O)Nc1ccccc1	21.5%	-3.4	39.7	2.5%	6.6%	0.6%
CCC(C)NC(=O)C(Sc1ccccc1)c1ccccc1 (configuration not stated)	?	-1.1	-13.5	-2.2%	?	-0.5%
COC(=O)c1sccc1NC(=O)CN(C)NS(=O)(=O)c1ccc(F)cc1	-2.1%	3.8	-6.8	-54.7%	-21.0%	-4.6%
CCN1C/C(=C/c2ccc(N3CCOCC3)cc2)C(=O)/C(=C/c2ccc(N3CCOCC3)cc2)C1	4.15µM*	25.6*	35.6*	4.3%	7.38µM*	4.0%
CC(=O)NC(c1ccc(C(C)C)cc1)c1ccc2cccnc2c1O (configuration not stated)	228.2%	3.2	-10.7	-121.8%	7.38µM*	-20.5%
Cn1c(=O)[nH]c(=O)c2c1nc(N1CCOCC1)n2CC(=O)c1ccccc1	?	-1.1	-14.6	-1.2%	38.0%	-0.7%
O=C(CCSc1ccccc1)Nc1nc2c(s1)COc1ccccc1-2	12.6%	-0.9	12.2	3.1%	4.6%	-7.3%
Cc1ccc(NS(=O)(=O)c2cc(C(=O)NCCCN(C)C)ccc2Cl)cc1Cl	?	.	.	.	6.57µM*	0.8%
COc1ccc(C(=O)NCCn2ccc3ccccc32)c(OC)c1	78.0%	37.5*	42.4	-33.1%	13.5%	-7.6%
CNC(=O)c1c(Cl)cnn1-c1ccc(C)cc1	220.9%	21.2*	55.4*	3.8%	70.8%	1.0%
CCOC(=O)N1CCN(C(=O)CSc2nnc3[nH]c(=O)c(C)c(C)n23)CC1	?	.	.	.	9.28µM*	.
Cc1ccc(CNC(=O)C2CCCN(S(=O)(=O)c3c(C)noc3/C=C/N(C)C)C2)cc1 (configuration not stated)	?	-1.3	-4.2	21.6%	13.1µM*	4.0%

Screens deposited in PubChem BioAssay by National Center for Advancing Translational Sciences (NCATS).
